Measurements as given in ChEMBL document CHEMBL4513146, “CO-ADD screening of Karazin Kharkiv National University (Ukraine) compounds”.
Results with a measured potency or affinity are listed apart.

Columns and labels:
[1] = tested on: Staphylococcus aureus; conditions: Concentration 32 ug.mL-1;; ASSAY_TEST Inhibition of Bacterial Growth; detection method Absorption (OD600); MEDIA CAMHB; plate type 384well; NBS; CORNING #3640; time 18 hr
[2] = tested on: Escherichia coli; conditions: Concentration 32 ug.mL-1;; ASSAY_TEST Inhibition of Bacterial Growth; detection method Absorption (OD600); MEDIA CAMHB; plate type 384well; NBS; CORNING #3640; time 18 hr

Compound | Inhibition [1] [%] | Inhibition [2] [%]
Cc1ccc(-c2ccc3nn(Cc4c(F)cccc4Cl)c(=O)n3n2)cc1 | 14.3 | -0.36
O=C(Cn1nc2c(Sc3ccccc3)nccn2c1=O)Nc1ccc2c(c1)OCO2 | -26.09 | 0.44
O=C(Cn1nc2ccc(Sc3cccc(F)c3)nn2c1=O)Nc1ccc(Cl)cc1 | 7.1 | -8.49
CCOc1ccccc1NC(=O)Cn1nc2c(Sc3cccc(C)c3)nccn2c1=O | 3.15 | -1.9
Cc1c(Cl)cccc1-n1ccn2c(SCC(=O)c3c[nH]c4ccccc34)nnc2c1=O | -2.75 | -4.84
COC(=O)c1ccc(NC(=O)Cn2c(=O)c3nnc(C(C)C)n3c3ccccc32)cc1 | 8.86 | 0.09
COc1ccc(NC(=O)Cn2nc3c(SC4CCCCC4)nccn3c2=O)cc1Cl | -11.83 | -6.21
O=C(Cn1nc2c3sc(N4CCCC4)nc3ncn2c1=O)Nc1ccccc1Cl | 4.77 | -9.42
CCCNC(=O)CSc1nnc2c(=O)n(-c3ccc(F)cc3)ccn12 | -5.35 | -1
COc1cccc(-n2ccn3c(SCc4ccccc4C)nnc3c2=O)c1 | 11 | -3.45
Cc1cc2nn(CC(=O)Nc3ccccc3F)c(=O)n2c(Nc2ccc(F)c(C)c2)n1 | 11.73 | -0.72
COc1ccc(-n2ccn3c(=O)n(Cc4ccccc4Cl)nc3c2=O)cc1Cl | 3.32 | 3.28
COc1cccc(-n2ccn3c(SCC(=O)Nc4ccc(Br)cc4)nnc3c2=O)c1 | -2.74 | -7.77
O=C(Cn1nc2c(N3CCOCC3)nccn2c1=O)NCc1ccc(C(F)(F)F)cc1 | 3.92 | -9.55
Cc1ccccc1NC(=O)Cn1nc2c(SC3CCCCC3)nccn2c1=O | 1.84 | -9.01
Cc1ccc(-c2cc3c4nnc(CCC(=O)NCc5ccc(F)c(Cl)c5)n4ccn3n2)cc1C | 9.12 | -0.93
COc1cccc(Sc2nc3ccccc3n3c(=O)n(CC(=O)Nc4ccccc4)nc23)c1 | -1.75 | -6.94
Cc1ccc(Cl)cc1NC(=O)CSc1nc2ccccc2n2c(C(C)C)nnc12 | 0.87 | -1.5
O=C(Cn1nc2nc(Nc3ccc(F)cc3)ccn2c1=O)NCc1ccc(F)cc1Cl | 7.6 | -1.86
O=S(=O)(c1ccc2nncn2c1)N(Cc1ccccc1F)c1cccc(F)c1 | -5.69 | -18.72
Cc1ccc(CN(c2cc(C)cc(C)c2)S(=O)(=O)c2cccn3c(C)nnc23)cc1 | 31.07 | -7.16
COc1ccc(NC(=O)CSc2nc3ccccc3n3c(C(C)C)nnc23)cc1Cl | -3.22 | -5.08
CCCn1c(=O)c2sccc2n2c(=O)n(CC(=O)c3ccccc3)nc12 | 3.8 | 2.71
O=C(Cn1nc2c(SC3CCCCC3)nccn2c1=O)Nc1ccc(F)c(Cl)c1 | -11.33 | -12.19
COc1ccccc1N1CCN(C(=O)CSc2nnc3c(=O)n(-c4ccc(F)cc4)ccn23)CC1 | 6.93 | 2.55

Compound | Inhibition [1] [%] | Inhibition [2] [%]
Cc1ccc(NC(=O)CSc2nc3ccccc3n3cnnc23)c(Br)c1 | -13.31 | -9.92
O=S(=O)(c1cccn2cnnc12)N(Cc1cccc(Cl)c1)c1cc(F)cc(F)c1 | 17.81 | -3.49
COc1ccc(NC(=O)Cn2nc3c4cc(-c5ccc(C)c(C)c5)nn4ccn3c2=O)cc1OC | 7.31 | -0.24
CCCCn1c(=O)c2sccc2n2c(=O)n(CC(=O)NC(C)CC)nc12 (stereo not given) | -5.96 | -9.68
Cc1ccccc1CSc1nnc2c(=O)n(-c3ccc(F)c(F)c3)ccn12 | 12.28 | -1.52
Cc1cccc(CN(c2cccc(Cl)c2)S(=O)(=O)c2cccn3c(C)nnc23)c1 | 9.05 | -5.75
Cc1ccc(-c2cc3c4nn(CC(=O)Nc5ccccc5Cl)c(=O)n4ccn3n2)cc1 | 2.52 | -6.02
CCc1cccc(NC(=O)Cn2nc3ccc(SC(C)C)nn3c2=O)c1 | 3.75 | -0.03
O=S(=O)(c1ccc2nncn2c1)N(Cc1ccccc1F)c1ccc2c(c1)OCCO2 | 5.05 | -6.13
Cc1ccccc1Oc1nccn2c(=O)n(CC(=O)Nc3ccccc3C(F)(F)F)nc12 | 10.19 | 1.35
CC(C)c1ccc(N(Cc2cc(F)cc(F)c2)S(=O)(=O)c2cccn3cnnc23)cc1 | 8.68 | -1.47
O=S(=O)(Nc1ccc2c(c1)OCCO2)c1ccc2nncn2c1 | 11.97 | -4.23
O=C(CCc1nnc2c(N3CCCCC3)nc3ccccc3n12)NCCc1ccc(Cl)cc1 | 11.18 | 0.17
CC(C)CCNC(=O)Cn1nc2n(CC(C)C)c(=O)c3sccc3n2c1=O | 4.95 | -1.56
COc1ccc(Cn2nc3ccc(-c4ccc(Cl)cc4)nn3c2=O)cc1F | 12.92 | 0.48
COc1ccc(-c2cc3c4nnc(CCC(=O)NCc5ccc(OC)c(OC)c5)n4ccn3n2)cc1 | 6.96 | -5.17
CCCc1nnc2c(=O)n(CC(=O)Nc3cccc(C(C)=O)c3)c3ccccc3n12 | 2.4 | -14.35
CSc1cccc(NC(=O)Cn2nc3c(Oc4ccccc4C)nccn3c2=O)c1 | 6.72 | -2.85
Cc1cccc(N(Cc2ccccc2F)S(=O)(=O)c2ccc3nncn3c2)c1 | -3.86 | -5.15
O=C(Cn1nc2c(SC3CCCCC3)nccn2c1=O)Nc1ccc(F)cc1 | 2.79 | -5.61
CCOC(=O)c1ccccc1NC(=O)Cn1nc2c(Oc3cccc(OC)c3)nccn2c1=O | -10.31 | 1.57
C=Cc1ccc(CN(c2ccc(F)c(F)c2)S(=O)(=O)c2cccn3cnnc23)cc1 | -2.72 | -13.7
Cc1ccc2c(c1)N(C(=O)Cn1nc3ccc(SC(C)(C)C)nn3c1=O)CCO2 | 10.2 | -0.14
Cc1ccc(-c2ccc3nn(Cc4cccc(F)c4)c(=O)n3n2)cc1C | 7.67 | 1.83
COc1ccc(OC)c(NC(=O)Cn2nc3c4c5c(sc4ncn3c2=O)CCCC5)c1 | 3.15 | -1.54
